Screens deposited in PubChem BioAssay by several laboratories.
Mtb UGM inh: inhibitors of M. tuberculosis UDP-galactopyranose mutase | P9WIQ1 | purified UGM, fluorescence polarization probe displacement | inhibition, % at 10 µM | 0.06% of 320,000 active; in the data active = inhibition above about 10%, passing the limit was not always enough
Target sequence (P9WIQ1 whole entry, looked up): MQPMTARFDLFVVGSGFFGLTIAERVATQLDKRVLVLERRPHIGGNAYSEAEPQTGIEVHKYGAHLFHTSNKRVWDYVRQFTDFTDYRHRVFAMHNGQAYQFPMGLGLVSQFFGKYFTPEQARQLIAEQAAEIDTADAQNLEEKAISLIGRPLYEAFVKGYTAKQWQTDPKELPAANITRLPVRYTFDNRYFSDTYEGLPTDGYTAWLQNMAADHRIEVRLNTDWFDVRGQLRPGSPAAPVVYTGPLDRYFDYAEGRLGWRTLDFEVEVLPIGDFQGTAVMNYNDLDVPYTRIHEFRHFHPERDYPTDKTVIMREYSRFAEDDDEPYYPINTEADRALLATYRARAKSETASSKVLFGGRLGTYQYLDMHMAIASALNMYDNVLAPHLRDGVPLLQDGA
Mtb BioA inh: BioA (M. tuberculosis) enzyme inhibition; purified M. tuberculosis BioA enzyme, plate reader; inhibition, % at 9.99 µM; 0.096% of 360,000 active; in the data active = inhibition above about 40%
Y pestis TopoI: inhibitors of Yersinia pestis topoisomerase I; Y. pestis Topo-I cleavage product accumulation, plate reader; activity, % at 10 µM; 0.064% of 360,000 active; AID 504884; in the data active = activity above about 50%, passing the limit was not always enough
RecA intein inh: blocks M. tuberculosis RecA intein splicing | P9WHJ3 | cell-free RecA intein splicing, fluorescence | inhibition, % (test concentration not listed) | 0.75% of 290,000 active | AID 2221; in the data active = inhibition above about 30%;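 note: 0% = vehicle wells and 100% = reference inhibitor control wells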
FadD28 FP inh: M. tuberculosis FadD28 bisubstrate binding inhibition; AID 588549; inhibition, % at 12.5 µM; FadD28 bisubstrate probe binding, fluorescence polarization; 0.22% of 360,000 active; in the data active = inhibition above about 8.5%, passing the limit was not always enough
Rv3671c protease: inhibits the M. tuberculosis serine protease Rv3671c | AID 2606 | 0.048% of 320,000 active | inhibition, % at 5.96 µM | P9WHR9; in the data active = inhibition above about 38%;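 note: extracellular domain of Rv3671c used as enzyme; 0% = enzyme with DMSO and 100% = no enzyme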
* marks the source's active call; other numbers are inactive results; · = no result given. Sampled rows, rich in hits. Any-hit rate of the full collection: about 0.82%.

SMILES	Mtb UGM inh	Mtb BioA inh	Y pestis TopoI	RecA intein inh	FadD28 FP inh	Rv3671c protease
O=[N+]([O-])c1ccc(/C=N/n2cnc3ccccc32)s1	11*	-3	-13	2	0	-10
O=C(Cn1c(=O)oc2ccccc21)Nc1cccc(Cl)c1	-3	-1	-3	·	11*	-10
O=C1/C(=C/C=C/c2ccco2)SC(=S)N1NS(=O)(=O)c1ccccc1	-1	-3	-16	·	47*	5
CC(C)c1ccc(NC(=O)C2Cc3c(-c4ccc5c(c4)OCO5)ccnc3O2)cc1 (centres undefined)	·	0	60*	·	0	·
Cc1c(C#N)c(NC(=O)CCl)n(Cc2ccccc2)c1C	-3	1	8	44*	-3	9
O=c1c2ccccc2nc(/C=C/c2cccnc2)n1Cc1ccccc1	·	·	12	49*	-4	·
CCc1[nH]nc2c1C1(CCOC1C)C(C#N)=C(N)O2 (centres undefined)	1	-2	7	2	0	-3
CC(=O)Oc1cc2c(cc1OC(C)=O)C(=O)CCCC2	·	-1	4	·	-4	·
CC(=O)N(C)C[C@H]1Oc2cc(-c3cccc(C#N)c3)ccc2S(=O)(=O)N([C@@H](C)CO)C[C@@H]1C	·	3	·	·	·	·
CC1=NN(c2ccccc2)C(=O)/C1=C/c1c(O)[nH]c(=O)[nH]c1=O	-1	0	3	43*	-3	-75
C[C@@H]1CN([C@H](C)CO)C(=O)c2cc(NC(=O)NC3CCCCC3)ccc2O[C@@H]1CN(C)C(=O)Nc1ccc2c(c1)OCO2	·	0	·	·	·	·
CCOC(=O)c1nn(-c2ccccc2)c(=O)c2c(N)scc12	2	-1	-10	·	-2	-15
C[C@@H]1CN([C@@H](C)CO)C(=O)c2cccc(NC(=O)c3ccc(-c4nccs4)cc3)c2O[C@H]1CN(C)S(=O)(=O)c1cccs1	·	0	·	·	·	·
O=C(Nc1cc(SCCO)cc([N+](=O)[O-])c1)c1ccco1	3	1	1	-2	1	-2
CCCc1[nH]nc2c1C(c1ccc(O)c(OC)c1)C(C#N)=C(N)O2 (centres undefined)	1	·	-6	79*	-5	9
O=C(Nc1nc2ccc(SC(F)F)cc2s1)c1ccc(NS(=O)(=O)c2ccc(F)c(F)c2)cc1	0	1	7	1	17*	-213
C[C@@H]1CN([C@@H](C)CO)C(=O)Cc2cc(NC(=O)Cc3ccccc3)ccc2O[C@H]1CN(C)S(=O)(=O)c1cn(C)cn1	·	0	·	·	·	·
CCCCCc1c2c(cc(O)c1C(=O)O)OC(=O)c1cc(C(=O)CCCC)c(OC)cc1O2	·	4	7	·	0	10
O=C(CCCN1C(=O)/C(=C/c2ccccc2)SC1=S)Nc1ccccc1O	-1	·	-4	0	-1	-16
CCOC(=O)CN1C(=O)N[C@@H](c2cccc(F)c2)C(C(C)=O)=C1C	-1	-1	2	3	-4	3
Cc1ccccc1NCC(=O)c1ccc(Br)cc1	-1	-2	176*	10	-3	1
C[C@@H]1CN([C@@H](C)CO)C(=O)c2cc(NC(=O)c3ccncc3)ccc2O[C@@H]1CN(C)S(=O)(=O)c1cccs1	·	0	·	·	·	·
C/C(=N\Nc1ccc(C(=O)O)cc1)c1ccc2c(c1)Nc1ccccc1S2	2	7	-5	·	20*	5
COCC(=O)N1[C@H](C(=O)Nc2ccccc2)[C@@H](CO)[C@@H]2Cn3c(ccc(-c4cccnc4)c3=O)[C@@H]21	·	0	·	·	·	·
Cc1nn(-c2ccccc2)c(Cl)c1C1C(C#N)=C(N)Oc2n[nH]c(C)c21 (centres undefined)	1	0	-5	62*	-3	3
SMILES	Mtb UGM inh	Mtb BioA inh	Y pestis TopoI	RecA intein inh	FadD28 FP inh	Rv3671c protease
COc1c(N2CCN(C(=S)NCc3ccccc3)C(C)C2)c(F)cc2c(=O)c(C(=O)O)cn(C3CC3)c12 (centres undefined)	-2	0	62*	6	-1	-6
Nc1ccc2nonc2c1[N+](=O)[O-]	23*	-20	5	·	-4	-3
COc1cc(C(=O)c2ccccc2)c([N+](=O)[O-])cc1OC	0	0	-9	-22	-2	2
O=C(Nc1ccccc1F)N1C[C@H]2[C@@H](c3ccccc31)[C@H](CO)N2C(=O)Nc1ccccc1	·	0	·	·	·	·
O=C(O)c1ccc(/C=C(\c2nc3ccccc3[nH]2)c2nc3ccccc3s2)cc1	0	8	4	39*	-5	-2
O=C(CNc1cccc2ccccc12)N/N=C/c1ccc(C(=O)O)cc1	0	2	2	2	38*	-1
COc1ccccc1NS(=O)(=O)c1ccc(N/N=C/c2ccccc2OCC(=O)O)c([N+](=O)[O-])c1	2	0	14	-2	19*	17
CO[C@H]1CN(C)C(=O)c2cc(NC(=O)c3cccc(F)c3)ccc2OC[C@@H](C)NC[C@H]1C	·	0	·	·	·	·
CNC(=O)/C(C#N)=C/c1c(N(Cc2ccccc2)Cc2ccccc2)nc2c(C)cccn2c1=O	0	2	33	31*	-6	1
C[C@@H]1CN([C@@H](C)CO)C(=O)c2cc(NC(=O)c3ccncc3)ccc2O[C@@H](C)CCCCO[C@H]1CN(C)S(=O)(=O)c1ccc(F)cc1	·	-3	·	·	·	·
Cc1ccccc1-c1cnc2c(c1)C(=O)N([C@@H](C)CO)C[C@H](C)[C@@H](CN(C)CC1CCCCC1)O2	·	4	·	·	·	·
C[C@@H]1CN([C@H](C)CO)S(=O)(=O)c2ccc(C3=CCCCC3)cc2O[C@@H]1CN(C)C(=O)C1CCOCC1	·	1	·	·	·	·
C[C@@H]1CN([C@H](C)CO)C(=O)c2cc(/C=C/c3ccccc3)cnc2O[C@H]1CN(C)C(=O)c1ccc(F)cc1	·	1	·	·	·	·
CCCC#Cc1cnc2c(c1)C(=O)N([C@@H](C)CO)C[C@@H](C)[C@@H](CN(C)C(=O)NCCC)O2	·	-2	·	·	·	·
Cc1ccc(-n2nc(C)c3c2OC(N)=C(C#N)C3c2ccncc2)cc1 (centres undefined)	-1	2	-2	·	1	10
O=C(Nc1ccc(NC(=O)c2cc([N+](=O)[O-])ccc2N2CCOCC2)cc1)c1cccs1	1	-2	-8	3	12*	-2
CC(C(=O)O)N1C(=O)/C(=C/C=C/c2ccco2)SC1=S (centres undefined)	-1	-2	-15	7	36*	3
Cc1cccc(NC2=C(Cl)C(=O)OC2OC(=O)c2ccco2)c1 (centres undefined)	2	·	0	42*	-5	2
